Screening results as filed in PubChem.
Most compounds without a hit are left out; they make up all but 2.2% or so of the library.
Abeta yeast res: restores growth of yeast expressing A-beta42 peptide. yeast expressing A-beta42, growth rescue, OD600, 48 h; response scale: 0% DMSO, 100% iron-clioquinol control. Potency, µM (doses to about 46.1 µM), most hits filed as activators. 410,000 tested, 0.063% active. AID 1347071; also: nearly all actives have a fitted effect of over 55% in size
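Yeast A-beta toxicity model in growth medium with pinned compounds, 48 h at 30 C; growth read as absorbance at 600 nm. Normalized to FeCl3/clioquinol equimolar mix (positive) and DMSO (negative).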
aSyn yeast inh: rescues yeast growth from alpha-synuclein toxicity; Yeast expressing alpha-synuclein, growth rescue, BacTiter-Glo, 24 h; AID 652106; 370,000 tested, 0.14% active; Potency, µM (series often up to 46.1 µM), hits mostly activators; also: nearly all actives have a fitted effect of over 65% in size
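Readout is rescue of growth in alpha-synuclein-expressing yeast, so inhibitors of toxicity appear as activators. Growth after 24 hr at 30 deg C in galactose medium is quantified by luminescence.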
Mito fusion act: blocks mitochondrial division or promotes mitochondrial fusion | S. cerevisiae fusion-defective mutant growth rescue, CellTiterGlo 48 h | Potency, µM (highest dose often 46.1 µM), hits mostly activators | 320,000 tested, 0.23% active | AID 485298; also: nearly all actives have a fitted effect of over 45% in size
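Temperature-sensitive fusion-defective S. cerevisiae (e.g. fzo1-1, mgm1-5) were grown with compound in YPEG medium (3% ethanol, 3% glycerol) for 48 hours at 37C. Growth rescue was measured as viability by CellTiterGlo luminescence after 10 minutes at ambient.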
TDP43 rescue: TDP-43 toxicity inhibition in yeast. AID 652104. Potency, µM (top dose mostly 46.1 µM), hits mostly activators. TDP-43 expressing yeast growth rescue, BacTiter-Glo, 24 h. 410,000 tested, 1.8% active; also: nearly all actives have a fitted effect of over 50% in size
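Readout is BacTiter-Glo luminescence of cell growth, so inhibitors register as activators. TDP-43-expressing yeast at OD600=0.02 in galactose medium, after raffinose pregrowth to mid-log, were incubated with compound for 24 hr at 30 deg C.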
FUS yeast rescue: rescues growth of FUS-expressing yeast; S. cerevisiae FUS-expressing, growth rescue, OD600, 24 h; Potency, µM (top dose mostly 76.6 µM), most hits filed as activators; 390,000 tested, 0.24% active; AID 1347120; also: nearly all actives have a fitted effect of over 55% in size
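Galactose (2%) drives FUS expression in yeast precultured in raffinose; seeding density OD 0.005. Test compounds incubated 24hr at 30C and 99% humidity before absorbance at 600 nm was measured.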
Of the large screens only hits and unclear results are named; the others gave an inactive call; ! = not active in a repeat. Calls follow the shape of the dose curve; as a rule, active = well fitted curve in the direction sought with a large enough effect; inconclusive = small, poorly fitted or top-dose-only effect, or another doubt; inactive = no such curve, though single readings can be large; an effect the other way counts as inactive or inconclusive.

Cc1nn(-c2ccccc2)c2sc(C(=O)Nc3cccc(Cl)c3)cc12	TDP43 rescue inconclusive (no result: aSyn yeast inh, Mito fusion act)
Cc1ccc(Nc2nc(C)cc(C)n2)c(Br)c1	TDP43 rescue 10µM
COc1ccc(CN2CCC(CNC(=O)NC3CCCC3)CC2)cc1	none (no result: Abeta yeast res, aSyn yeast inh, Mito fusion act, TDP43 rescue)
CCCCCC(=O)NC(=S)Nc1cccc(C(C)=O)c1	Abeta yeast res 8.9µM
O=S(=O)(NCCc1cn(S(=O)(=O)c2ccccc2)c2ccccc12)c1ccccc1	none (no result: Abeta yeast res, Mito fusion act, TDP43 rescue, FUS yeast rescue)
COc1cc(OC)cc(C(=O)NNc2nc3cc4c(cc3s2)OCO4)c1	TDP43 rescue 10µM
CSc1cc(-c2ccncc2)nc(-c2ccc(Cl)cc2)c1	TDP43 rescue 11µM
COc1ccc(C2=NN3C(C2)c2ccccc2OC32C(=O)N(C)c3ccccc32)cc1 (stereo unspecified)	TDP43 rescue 22µM, FUS yeast rescue inconclusive
CCCCNc1c(C(=O)OCC)c(C)nc2c1cnn2CC	Mito fusion act 23µM
CN(C)c1ccc(-c2ccnc3c2CC(C)(C(=O)Nc2cccc(OC(F)(F)F)c2)O3)cc1 (stereo unspecified)	none (no result: Mito fusion act)
COC(=O)[C@]12C[C@H](CC(=O)N3CCN(C(=O)c4ccco4)CC3)C(=O)N(Cc3ccco3)C1=C[C@H](COCc1ccccc1)O[C@@H]2C	none (no result: Abeta yeast res, aSyn yeast inh, Mito fusion act, TDP43 rescue)
C(=N\NCc1ccccc1)/c1ccc2ncccc2c1	Abeta yeast res inconclusive
O=C(CCOc1ccccc1)NO	none (no result: Abeta yeast res, Mito fusion act, TDP43 rescue, FUS yeast rescue)
CC(C)CCOc1ccc(Cn2c(=O)oc3ccccc32)cc1	none (no result: aSyn yeast inh, Mito fusion act)
O=C(NCc1nc2ccccc2[nH]1)C1=C[C@H](c2ccc(C(F)(F)F)cc2)C[C@H](OCc2ccc(CO)cc2)O1	FUS yeast rescue 25µM
CCC(C(=O)Nc1cc(OC)cc(OC)c1)n1nc(-c2ccc(C)c(C)c2)ccc1=O (stereo unspecified)	Abeta yeast res inconclusive, TDP43 rescue 28µM, FUS yeast rescue inconclusive (no result: aSyn yeast inh, Mito fusion act)
CCC(C(=O)Nc1cc(F)ccc1F)n1nc(-c2cc(C)ccc2C)ccc1=O (stereo unspecified)	TDP43 rescue 22µM (no result: aSyn yeast inh, Mito fusion act)
CC1(C(=O)Nc2ccc3c(c2)OCCO3)CCN1C(=O)C1(c2ccc(Cl)cc2)CCC1 (stereo unspecified)	FUS yeast rescue inconclusive (no result: Mito fusion act)
CC(c1ccc2ccccc2c1)c1ccccc1C(=O)O (stereo unspecified)	TDP43 rescue 5.6µM (no result: Mito fusion act)
N.N.N.N.N.N.N.N.N.N.N.N.N.N.O.O.[Ru+4].[Ru+5].[Ru+5]	none (no result: Abeta yeast res, TDP43 rescue, FUS yeast rescue)
Clc1ccc(N2CCN(Cc3c[nH]c4ncccc34)CC2)cc1	Mito fusion act 7.3µM!
COc1cc(Cn2c(=O)sc3ccccc32)ccc1OCCC(C)C	Abeta yeast res inconclusive (no result: aSyn yeast inh, Mito fusion act)
COc1ccc(-c2nc3scc(CCNS(=O)(=O)c4ccc5c(c4)OCCO5)n3n2)cc1	none (no result: aSyn yeast inh, Mito fusion act)
O=C(COC(=O)c1cc(=O)[nH]c(=O)[nH]1)Nc1cccc(S(=O)(=O)N2CCOCC2)c1	none
CCn1cc(C(c2ccccc2)C(C(C)=O)[N+](=O)[O-])c2ccccc21 (stereo unspecified)	none
O=C(Nc1ccccc1-c1cn2c(CN3CCNCC3)csc2n1)c1cnc2ccccc2n1	none (no result: Abeta yeast res, Mito fusion act, TDP43 rescue, FUS yeast rescue)
COC(=O)c1ccc(CSc2nnc(CS(=O)Cc3ccc(Br)cc3)n2-c2ccccc2)cc1 (stereo unspecified)	TDP43 rescue 25µM (no result: FUS yeast rescue)
COc1ccccc1-c1nc(C(=O)NCC2CCCO2)cc2c1[nH]c1ccccc12 (stereo unspecified)	TDP43 rescue 20µM, FUS yeast rescue inconclusive
CN(C)C(=O)C[C@H]1CC[C@H]2[C@H](COc3ccc(NC(=O)C4CC4)cc3C(=O)N2C)O1	none (no result: Abeta yeast res, aSyn yeast inh, Mito fusion act, TDP43 rescue)
O=C1NC[C@@H](c2ccccc2)OC(=O)[C@@H](Cc2ccc(F)cc2)CC/C=C/C[C@H]1CC(=O)N(CCO)Cc1ccccc1	FUS yeast rescue 25µM (no result: Mito fusion act)
N#Cc1c2c(c(Cl)n3c1nc1ccccc13)CCCC2	none (no result: Abeta yeast res, Mito fusion act, TDP43 rescue, FUS yeast rescue)
C=CCN(CC=C)c1ccc(/C=C/c2ccnc3ccccc23)cc1	none (no result: Abeta yeast res, Mito fusion act, TDP43 rescue, FUS yeast rescue)
O=C(O)c1ccc(N2C(=O)CSC2=S)cc1	aSyn yeast inh 10µM, TDP43 rescue inconclusive (no result: Mito fusion act)
O=C(Nc1ccccc1)C1Cc2c(-c3ccc4c(c3)OCO4)ccnc2O1 (stereo unspecified)	TDP43 rescue 35µM (no result: Mito fusion act)
C/C(N)=C(/C#N)C(=O)CSc1nc2ccccc2c(=O)n1Cc1ccc(F)cc1	Abeta yeast res 13µM, TDP43 rescue 10µM
COc1cccc(CNc2ncnc3c2nnn3C)c1	TDP43 rescue inconclusive (no result: aSyn yeast inh, Mito fusion act)
COCCNc1cc(N)c([N+](=O)[O-])cc1[N+](=O)[O-]	TDP43 rescue 11µM
